# Target: PHF15
# Assay: pooled miR-30 sensor sort-seq; sequence = guide strand
# Conditions: shRNA
# Also: reference of the scale not given here.
row,Sequence,sensor-assay potency score (higher = more potent)
1,TTGTCTGCTAATATAGTCCGCA,0.0345
2,TACATCTGAGTCGCTCATCTCC,-0.519
3,TTGTCCACCTCGTCGGTCTTGG,-0.798
4,TCTAACCCTCTCTAGGTCCTGC,0.0914
5,TTGAACTTGACCTCATCGTTGT,0.744
6,TGTCGCATGACTGTCAGTGGTG,-0.605
7,TAATATAGTCCGCATTTCCAGG,-1.26

# Target: PHF19
# Assay: as above
# Conditions: shRNA
row,Sequence,sensor-assay potency score (higher = more potent)
1,TAAACTTTGAATTTCATCCAGC,0.174
2,TTTTATAACTGTTCAGAGCGTT,0.145
3,TGAATCTTTTTGAAGGTGCAGA,0.0337
4,TTGCTTAGAGCTGCTGACCCTC,-1.03
5,TAACATTGCAGCATCCGCAGGT,0.519
6,TTGAATTTCATCCAGCGTGAAG,-1.1
7,TTTATAACTGTTCAGAGCGTTG,-1.51
8,TTTTCTTCTATAAACTCGCCTT,-0.149
9,TAGTTGGTGATAGATGACTTGA,-1.21
10,TTCTTGATCTCCTTGCCGCAGA,-0.66
11,TTTGAAGTTGTTCTTGACCTTC,-0.341
12,TTGTTCTTGACCTTCGCCAGGG,0.174
